One test addresses RBFOX1. Put plainly: pooled miR-30 sensor sort-seq; sequence = guide strand. As to conditions: shRNA.
Regarding TTGTCTGAGGTCCGGATCCCGG, the sensor-assay potency score (higher = more potent) was -1.44.
Still for that read-out and setting: to TTATTTGTCATTACACGTGCTG belongs 0.199; to TTTAATATCCAACTGATCTTAC, -0.633.
The same measure, in the same setting: to TTTTATTTGTCATTACACGTGC belongs 0.123; to AAACATTTGTCTGAGGTCCGGA, 0.142; to TTTTTATTCATTATCTAGCATC, -0.945.
The sequence TATTTGTCATTACACGTGCTGT gave a sensor-assay potency score (higher = more potent) of -1.1.
Sequence TTGACCAAACATTTGTCTGAGG yielded a sensor-assay potency score (higher = more potent) of -0.662.

The next test deals with RBM12B. Described as above. To be noted: shRNA.
For the sequence TAAGTCTTGAAGATTACCGATG, the sensor-assay potency score (higher = more potent) was -1.18.
Still for that read-out and setting: to TTAAGTGAACATAAAATCCAAG belongs -0.9; to TTTTTGTGAAACATGTCCGGGC, 0.0214.
On the same count and under the same terms, the result for TAGATCTTTAATAGCAGCCATA reads -1.64; that for ATTTTTGTGAAACATGTCCGGG, -0.845; that for TATGACATTTAAGACCTCCTGA, 0.971.
Same read-out and setting: to TTATACTGTATCGAAACTGAAT belongs -1.19; to TAATTGAAGAGCCATATCCAGA, -1.22; to TAATAGGAGTTACTCTACCTGA, -0.42.
As to TAAGTCTTAATAACACCTCTGT, the sensor-assay potency score (higher = more potent) worked out at 0.203.
TATCTCTCTCTAGTGACCCTGA gave a sensor-assay potency score (higher = more potent) of 0.0397.
On the same count and under the same terms, the result for TAGTCTTCTGCATTTCTGCCTT reads -0.412.
Note: reference of the scale not given here.
